Assay outcomes deposited in PubChem BioAssay by NMMLSC.
Sampled rows, rich in hits. Any-hit rate of the full collection: about 1.2%.
RGS7-Gao reg: RGS7-Galphao binding modulators, primary screen, biochemical, multiplexed bead flow cytometry; Guanine nucleotide-binding protein G(o) subunit alpha (Homo sapiens), P09471; actives lie on both sides; binding response (% of control), % at 10 µM; 220,000 tested, 0.35% active; in the data active = binding response below about 49% or above about 150%; inconclusive = no clear call, values can overlap the other calls; inactive = in between;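 note: fluorescent Galphao held in activated GDP-AlF4 state binding bead-coupled RGS7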
Target sequence (P09471 whole entry, looked up): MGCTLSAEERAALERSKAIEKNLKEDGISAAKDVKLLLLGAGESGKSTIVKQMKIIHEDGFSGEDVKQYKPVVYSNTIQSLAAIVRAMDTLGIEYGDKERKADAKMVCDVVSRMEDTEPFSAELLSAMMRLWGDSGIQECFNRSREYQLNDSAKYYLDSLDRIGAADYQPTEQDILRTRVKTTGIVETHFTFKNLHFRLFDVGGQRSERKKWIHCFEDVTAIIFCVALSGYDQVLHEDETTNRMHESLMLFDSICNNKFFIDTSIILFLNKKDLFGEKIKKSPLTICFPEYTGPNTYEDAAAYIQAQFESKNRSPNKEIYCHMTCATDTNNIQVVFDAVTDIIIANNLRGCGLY
GSH fluor: compound fluorescence on glutathione beads, profiling panel, artefact control, biophysical, 488/530 nm, flow cytometry; GSH beads flow cytometry, compound fluorescence 488/530 nm; active compounds read high; fluorescence (KMESF) at 10 µM; 190,000 tested, 0.25% active; AID 1776, 2009; in the data active = fluorescence above about 89;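 note: glutathione beads carrying GST-tagged Bcl family fusion proteins plus one bare bead set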
RGS4-Gao reg: modulators of RGS4 binding to Galphao, primary screen, biochemical, multiplexed bead flow cytometry. Guanine nucleotide-binding protein G(o) subunit alpha (Homo sapiens), P09471. 220,000 tested, 0.33% active. binding response (% of control), % at 10 µM. actives lie on both sides. AID 1415, 2008; in the data active = binding response below about 49% or above about 150%; inactive = in between;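 note: fluorescent Galphao activated with aluminum fluoride binding bead-coupled RGS4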
RGS16-Gao HTS: modulators of RGS16 binding to Galphao, primary screen, biochemical, human proteins, multiplexed bead flow cytometry. Regulator of G-protein signaling 16 (Homo sapiens) + Guanine nucleotide-binding protein …. AID 1441, 2008. bead-based flow cytometry RGS16-Galphao binding, fluorescence; actives lie on both sides. binding response (% of control), % at 10 µM. 220,000 tested, 0.38% active; call rule not given here;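 note: Galphao activated by GDP with aluminum fluoride before binding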
Target sequence (O15492 whole entry, looked up): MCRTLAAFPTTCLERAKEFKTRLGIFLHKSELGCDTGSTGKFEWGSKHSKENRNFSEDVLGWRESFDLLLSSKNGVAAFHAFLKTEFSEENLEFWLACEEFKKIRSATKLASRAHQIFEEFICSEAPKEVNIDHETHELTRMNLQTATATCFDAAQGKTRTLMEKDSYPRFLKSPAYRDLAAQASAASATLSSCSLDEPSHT
Target sequence (P09471 whole entry, looked up): as the sequence (P09471 whole entry, looked up) above
RGS8-Gao reg: RGS8-Galphao binding modulators, primary screen, biochemical, multiplexed bead flow cytometry; response (percent of control binding), % at 10 µM; 220,000 tested, 0.34% active; actives lie on both sides; Guanine nucleotide-binding protein G(o) subunit alpha (Homo sapiens), P09471; in the data active = response below about 60% or above about 140%; inactive = in between;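 note: Galphao activated as the GDP aluminium fluoride complex binding bead-coupled RGS8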
Avidin bead fluor: green autofluorescence of compounds with avidin beads – biophysical, 488/530 nm, flow cytometry, artefact control, profiling panel; compound fluorescence 488/530 nm; active compounds read high; fluorescence (KMESF) at 10 µM; 220,000 tested, 0.38% active; AID 1775, 2009; in the data active = fluorescence above about 47
A number is an active result; . = inactive; ? = inconclusive; / = no result given; + = active, no number; ! = not confirmed by another sample; [ ] = remark or other dose.

SMILES | RGS7-Gao reg | GSH fluor | RGS4-Gao reg | RGS16-Gao HTS | RGS8-Gao reg | Avidin bead fluor
CCOc1ccc2nc(NC(=O)c3ccoc3C)sc2c1 | . | . | . | . | . | 56
CC(C)=NNC1=NC(C)(C)Cc2ccccc21 | ? | / | . | . | . | .
Cn1cccc1/C=C1\SC(=S)N(NC(=O)c2ccccc2O)C1=O | ? | / | . | . | . | .
C=C1SC(=Nc2c(C)cccc2Cl)N(C(=O)c2sc3ccccc3c2Cl)C12CCCCC2 | ? | / | . | . | . | .
O=C(NC(=S)N1CCN(c2ccc(C(F)(F)F)cc2[N+](=O)[O-])CC1)c1cccs1 | . | . | . | . | . | .
COc1ccc(/C=C(\NC(=O)c2ccccc2)C(=O)NNC(=O)CCN2CCOCC2)cc1 | . | . | . | . | . | .
CC1(C)CC(=O)C(=C2SCCCS2)C(=O)C1 | . | 156 | . | . | . | .
Cc1ccc(S(=O)(=O)NC(=O)NCc2ccccn2)cc1 | . | 256 | . | . | . | .
Cc1cc(C)c2c(=O)n(CC(=O)N3CCC(N4CCCCC4)CC3)sc2n1 | . | . | . | . | . | .
CCOC(=O)C1CCCN(C(=O)c2ccccc2SCCOC)C1 (stereo not given) | . | . | . | . | . | 102
CC(C)CNC(=O)COC(=O)c1cc(Cl)cc(Cl)c1N | . | 265 | . | . | . | .
CCOc1ccc(NC(=S)N(C)C)cc1 | ? | / | . | . | . | .
COC(=O)c1cccc(NC(=O)c2nn(C)c(=O)c3ccccc23)c1 | . | 185 | . | . | . | .
CN(CC(=O)N1CCN(c2ccccn2)CC1)S(=O)(=O)c1ccccc1 | . | . | . | . | . | 49
CCOC(=O)N/N=C\c1ccc(-c2cccc(C(F)(F)F)c2)o1 | . | . | . | . | . | .
CCn1c(=O)n(CC(=O)N2CC(C)CC(C)C2)c(=O)c2ccccc21 (stereo not given) | . | . | . | . | . | .
COc1ccc(Br)cc1/C=N/NC(=O)CN1CCN(Cc2ccccc2)CC1 | ? | / | . | . | . | .
Cc1ccc(NNC(=O)c2ccc(Cl)cc2)nn1 | ? | / | . | . | . | .
O=C(OCCCN=C1NS(=O)(=O)c2ccccc21)c1ccc([N+](=O)[O-])cc1 | . | . | . | . | . | .
COC(=O)c1cc(NC(=O)c2cccc(C(F)(F)F)c2)c(=O)oc1C | ? | . | . | . | . | .
CCCCn1c(SCC(=O)N2CC(C)CC(C)C2)nc2cc(S(N)(=O)=O)ccc21 (stereo not given) | . | 262 | . | . | . | .
CCOc1ccc(NC(=S)N2CCN(CCN3C(=O)c4cccc5cccc(c45)C3=O)CC2)cc1 | . | . | . | . | . | 51
Cc1cccc(C(=O)NC(NCc2ccco2)C(Cl)(Cl)Cl)c1 (stereo not given) | 44 | . | 49 | . | 57 | .
COc1ccc2cc(S(=O)(=O)N3CCOCC3)ccc2c1 | . | . | . | . | . | .
O=C(CSc1nnc(-c2ccncc2)o1)N1CCc2ccccc2C1 | . | . | . | . | . | 47
SMILES | RGS7-Gao reg | GSH fluor | RGS4-Gao reg | RGS16-Gao HTS | RGS8-Gao reg | Avidin bead fluor
O=C(CCN1CCCCC1)Nc1ccc(Br)cc1 | . | . | . | . | . | 49
Nc1n[nH]c(N)c1N=Nc1ccccc1 | . | . | . | . | . | .
O=S(=O)(Nc1ccc(Cc2ccncc2)cc1)c1ccc(Br)cc1 | 15 | . | 22 | 1.0 | 12 | .
O=S(=O)(Cc1ccc(Cl)cc1)Nc1ccc2c(c1)OCO2 | . | . | . | . | . | 48
Cc1cc(C)nc(Nc2ncc(O)n2-c2ccc(C)c(C)c2)n1 | . | . | . | . | . | 56
CCOC(=O)c1cc(-c2ccc(OC)cc2OC)nn1-c1ccc(C(=O)O)cc1 | . | . | . | . | . | .
CCCN(Cc1cc2cc(OC)ccc2[nH]c1=O)C(=O)c1ccco1 | ? | / | . | . | . | 49
CCCOC(=O)c1c(NC(=O)C2CCCO2)sc(C(=O)OC)c1C (stereo not given) | . | . | . | . | . | .
COC(=O)COc1cc(C)cc2oc(=O)c(CC(=O)OC)c(C)c12 | . | . | . | . | . | 60
Cc1ccccc1NC(=O)C1CCCN1C(=O)NC1CCCCC1 (stereo not given) | . | 263 | . | . | . | .
O=C(Nc1ccccc1)Nc1ccccn1 | ? | . | . | . | . | 68!
CCOc1c(OC(C)=O)ccc(/C=C2\N=C(SCC)SC2=O)c1[N+](=O)[O-] | . | . | . | . | . | 78
CCN(CC)CCNC(C(=O)Nc1cccc(C(C)=O)c1)c1ccccc1 (stereo not given) | . | . | . | . | . | .
Cc1c(Cl)c(C(F)(F)F)nn1CC(=O)NCc1ccco1 | . | . | . | . | . | .
CC(=O)c1ccc(NS(=O)(=O)c2ccccc2)cc1 | . | . | . | . | . | 49
CCCC(=O)c1ccc(O)cc1O | ? | / | . | . | . | .
O=C(NC1CCCCC1)c1ccc(CNc2ccccc2)o1 | . | . | . | . | . | .
CC(=O)c1ccc(OC(C)C)c(Cc2c(O)nc(N)[nH]c2=O)c1 | . | . | . | . | . | .
CC1=C(C(=O)Nc2ccc(F)c(F)c2)C(c2cccs2)NC(=S)N1 (stereo not given) | . | . | . | . | . | .
O=C(NC(c1ccccc1)c1ccccc1)c1ccc(S(=O)(=O)C(F)F)cc1 | . | . | . | . | . | 58
COc1cccc(NC(=O)N2CCOCC2)c1 | . | . | . | . | . | .
O=C(Nc1ccc2oc(=O)ccc2c1)c1ccc(-c2cccc([N+](=O)[O-])c2)o1 | ? | / | . | . | . | 65
CC(=O)Nc1ccc(C(=O)OC2CCCCC2=O)cc1 (stereo not given) | . | 280 | . | . | . | .
CCc1ccc(C(=O)COC(=O)CNC(=O)c2cccs2)cc1 | . | . | . | . | . | 78
CCC(CC)NC(=O)Cc1ccccc1OC | . | . | . | . | . | .
Cc1ccc(S(=O)(=O)N(C)C)cc1NC(=O)COC(=O)c1ccc2c(c1)OCCO2 | . | . | . | . | . | .
CCOC(=O)N1CCC(N(CCN(C)C)C(=S)Nc2ccc(OCC)cc2)CC1 | . | . | . | . | . | .
O=[N+]([O-])c1ccccc1OCCOc1ccccc1[N+](=O)[O-] | ? | / | . | . | . | .
CCC1(C(=O)OC)NC(c2ccco2)C2C(=O)N(c3ccc(F)cc3)C(=O)C21 (stereo not given) | . | . | . | . | . | .
